Screening results as filed in PubChem BioAssay.
VDR inhibitor = vitamin D3 receptor (human) inhibition. Potency, µM, inactives show max response, negative = inhibition, usual class: inhibitors. AID 504847. VDR-SRC2-3 peptide fluorescence polarization, 2 h. hit rate 0.93% among 400,000. P11473; also: % is scaled to controls: 0 for no effect and ±100 for the full control effect
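Fluorescence polarization assay measuring small-molecule disruption of VDR binding to the coregulator peptide SRC2-3. Compounds were pin-transferred (23 nl) into the reagent mix and incubated 2 h at room temperature before reading.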
PTAP TSG101 blk = blocks PTAP/TSG101 interaction to inhibit HIV-1 budding; Q99816; Fluorescence polarization, FITC-PTAP peptide / Tsg101 binding; Potency, µM (series often up to 115 µM), for the others: at the top dose activity change, negative = inhibition, actives largely listed as inhibitors; 340,000 tested, under 10 active; AID 493005; active = well fitted inhibition curve with a large enough effect in the main read-out, with a control signal flat, not every such curve was filed as active; inconclusive = small, poorly fitted or top-dose-only effect, or effect the other way, or a change in a side signal; inactive = no such curve, though single readings can be large or run the other way; also: % of control where 0% means no effect
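Compounds were pin-transferred onto Tsg101 binding domain (10 uM final) in HEPES pH 7.5 buffer, then FITC-PTAP peptide was added at 50 nM final. After 20 min at RT, polarization reported peptide displacement across a qHTS concentration series.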
PLK1 PBD block = PLK1 (human) polo-box domain binding inhibition. AID 720504. P53350. Potency, µM, without a hit: max response, negative = inhibition, most hits filed as inhibitors. hit rate 2.8% among 360,000. Plk1 PBD binding of FITC phosphopeptide, fluorescence polarization; also: series mostly up to about 57 µM; % is scaled to controls: 0 for no effect and ±100 for the full control effect; nearly all actives have a fitted effect of over 65% in size
KAT2A inh = inhibitors of human GCN5L2 histone acetyltransferase | Q92830 | GCN5L2 HAT assay, ThioGlo1 CoA-SH fluorescence | Potency, µM (top dose mostly 58.9 µM), without a hit: at the highest dose activity change, negative = inhibition, hits mostly inhibitors | hit rate 0.21% among 390,000 | AID 504327; also: % is scaled to controls: 0 for no effect and ±100 for the full control effect
Target sequence (Q92830 whole entry, looked up): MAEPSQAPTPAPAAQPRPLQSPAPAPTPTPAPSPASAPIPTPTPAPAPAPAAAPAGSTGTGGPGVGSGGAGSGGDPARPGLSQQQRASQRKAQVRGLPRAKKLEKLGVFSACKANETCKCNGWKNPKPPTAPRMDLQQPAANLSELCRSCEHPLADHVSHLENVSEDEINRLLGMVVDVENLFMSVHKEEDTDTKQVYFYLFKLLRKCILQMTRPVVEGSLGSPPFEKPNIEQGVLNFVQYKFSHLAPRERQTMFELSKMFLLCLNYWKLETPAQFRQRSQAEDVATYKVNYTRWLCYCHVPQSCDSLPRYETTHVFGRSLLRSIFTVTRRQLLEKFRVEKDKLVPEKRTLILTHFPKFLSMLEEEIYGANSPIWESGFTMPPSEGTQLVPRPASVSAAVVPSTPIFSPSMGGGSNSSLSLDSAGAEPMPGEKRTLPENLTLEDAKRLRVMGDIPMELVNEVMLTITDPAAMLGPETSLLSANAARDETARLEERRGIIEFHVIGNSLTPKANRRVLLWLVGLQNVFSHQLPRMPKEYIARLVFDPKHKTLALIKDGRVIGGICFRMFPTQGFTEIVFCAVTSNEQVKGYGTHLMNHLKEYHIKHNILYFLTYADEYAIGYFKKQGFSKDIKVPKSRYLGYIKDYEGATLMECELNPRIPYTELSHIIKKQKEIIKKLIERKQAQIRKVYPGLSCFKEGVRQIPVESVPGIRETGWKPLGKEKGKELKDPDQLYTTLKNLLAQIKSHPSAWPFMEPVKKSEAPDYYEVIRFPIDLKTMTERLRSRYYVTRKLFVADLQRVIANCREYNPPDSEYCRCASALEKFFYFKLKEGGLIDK
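Free CoA generated was detected with ThioGlo1 (50uM) fluorescence at Ex340nm/Em540nm, read immediately and after 20 min at room temperature. Enzyme, 20 nM in HEPES pH 7.5 buffer, saw compounds 15 min before adding 75uM H3(1-25) peptide and 70uM acetyl-CoA.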
USP1 inh = inhibitors of human USP1/UAF1 deubiquitinase | O94782 | recombinant USP1/UAF1, Ub-Rhodamine cleavage fluorescence | Potency, µM (series often up to 57.1 µM), inactives show top-dose activity change, negative = inhibition, most hits filed as inhibitors | hit rate 0.23% among 390,000 | AID 743255; also: % is scaled to controls: 0 for no effect and ±100 for the full control effect; nearly all actives have a fitted effect of over 60% in size
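USP1/UAF1 complex (1 nM) preincubated 15 min at room temperature with compound, then Ub-Rho substrate (150 nM final) added. Kinetic fluorescence at 480/540 nm over 6 reads at 60 s intervals; 50 mM HEPES pH 7.8, 0.5 mM EDTA, 0.1 mg/ml BSA, 1 mM TCEP, 0.01% Tween-20.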
TbPYK inh = Trypanosoma brucei pyruvate kinase inhibition, cherry-pick confirmation | shares compounds with PLK1 PBD block | recombinant TbPYK, Kinase-Glo ATP luminescence | Potency, µM (titrated, usually from 76.9 µM), without a hit: top-dose activity change, negative = inhibition, most hits filed as inhibitors | hit rate 67% among 890 | AID 720569; also: % is scaled to controls: 0 for no effect and ±100 for the full control effect; nearly all actives have a fitted effect of over 70% in size
TbPYK orthogonal = orthogonal confirmation of Trypanosoma brucei pyruvate kinase inhibitors; shares compounds with PLK1 PBD block; recombinant TbPYK, ADP-Glo luminescence, 60 min; Potency, µM (top dose mostly 76.9 µM), for inactives: at the top dose activity change, negative = inhibition, actives largely listed as inhibitors; hit rate 62% among 890; AID 720584; also: % is scaled to controls: 0 for no effect and ±100 for the full control effect; nearly all actives have a fitted effect of over 75% in size
The depositor's hits bear a star; ? = inconclusive; . = no result given. In the library only some 3% were active in any assay of this set; here they are far more common. Unless noted, calls follow the shape of the dose curve; as a rule, active = well fitted curve in the direction sought with a large enough effect; inconclusive = small, poorly fitted or top-dose-only effect, or another doubt; inactive = no such curve, though single readings can be large; an effect the other way counts as inactive or inconclusive. Potency is read from the fitted curve at half-maximal effect.

SMILES | VDR inhibitor | PTAP TSG101 blk | PLK1 PBD block | KAT2A inh | USP1 inh | TbPYK inh | TbPYK orthogonal
COC(=O)/C(=N\Nc1ccccc1)Sc1nnc(-c2ccc(OC)cc2)n1C | -3.8% | -1.2% | -4.2% | -2.5% | -8.9% | 17.8µM* | 17.8µM*
O=C(CCC1CCCN(C(=O)C2=CCCC2)C1)N1CCN(c2ccccn2)CC1 (stereo unspecified) | -22.4% | -4.8% | -27.1% | -7.0% | -13.9% | . | .
Cc1cc(F)ccc1NC(=O)C1CCC(CNS(=O)(=O)c2ccc3c(c2)CCCC(=O)N3)CC1 (stereo unspecified) | 2.2% | . | . | -1.8% | -15.0% | . | .
O=C(Nc1ccc(C(=O)OCc2cc(=O)n3c4c(sc3n2)CCCC4)cc1)c1ccccc1 | 4.4% | . | . | 22.8% | -26.5% | . | .
CC1=NN(c2ccccc2)C(=O)/C1=C/N(C)C | -2.4% | -7.5% | -10.0% | -16.8% | -18.5% | . | .
NS(=O)(=O)c1ccc(CCNC(=O)c2cncc(Br)c2)cc1 | ? | -1.0% | 2.99µM* | 38.9% | -17.2% | 4.2% | -1.9%
O=C1OC(Nc2ccc3c(c2)OCO3)c2ccccc21 (stereo unspecified) | -8.0% | 0.7% | -15.2% | -7.0% | -6.2% | 0.501µM* | 12.6µM*
Cc1ccc(S(=O)(=O)N2C(c3cccc(Cl)c3)CC=C(C(=O)O)C2c2cccc(Cl)c2)cc1 (stereo unspecified) | . | . | -3.6% | . | . | . | .
CC(=O)c1cccc(OCc2cc(C(=O)N(C)Cc3ccc(C)o3)no2)c1 | ? | 0.0% | -30.0% | -13.2% | -6.4% | 14.1µM* | 35.5µM*
CC(C)CCNC(=O)Cn1c(SCc2cccc(F)c2)nc2ccncc21 | -11.1% | . | . | . | . | . | .
O=C(O)C1OC(Oc2cc3oc(-c4ccccc4)cc(=O)c3c(O)c2O)C(O)C(O)C1O (stereo unspecified) | -9.0% | -1.0% | 3.5% | -11.3% | ? | 2.82µM* | 2.82µM*
O=C(c1ccccc1)c1ccc2nc(-c3ccco3)c(-c3ccco3)nc2c1 | 44.7µM* | -1.6% | 7.52µM* | ? | ? | ? | ?
CS(=O)(=O)c1ccccc1-c1nnc(NC(=O)c2ccc3c(c2)OCCO3)o1 | 6.6% | . | . | -16.2% | -12.8% | . | .
COc1ccccc1CNC(=O)CCn1c(=O)c2cccn2c2cccnc21 | 1.6% | . | . | -4.7% | 2.2% | . | .
CCOC(=O)CSc1nnc(Cc2ccc(OC)cc2)n1-c1ccccc1 | 2.7% | -7.2% | -2.1% | -5.7% | -21.1% | 3.16µM* | 5.01µM*
CCN1C(=O)/C(=C2/C=Cc3cc(C)ccc3N2CC)N(C)C1=S | 1.3% | -1.3% | 0.2% | 28.9% | -25.1% | 35.5µM* | -25.7%
COCCn1c(C)cc(C(=O)COC(=O)c2ccc3ncsc3c2)c1C | -10.8% | -2.9% | 2.38µM* | -18.5% | -16.2% | -0.9% | -0.5%
CC(C)Cn1c(=O)c2ccccc2n2c(CCC(=O)N3CCN(c4ccccc4F)CC3)nnc12 | -10.4% | . | . | 0.3% | ? | . | .
NC(=O)c1sc2nc(N3CCOCC3)c3c(c2c1N)CCCC3 | -14.3% | 1.7% | 26.7µM* | -2.3% | -5.4% | 11.2µM* | 10µM*
N#C/C(=C/c1ccc(N2CCCCCC2)o1)c1ccc(Cl)cc1 | 22.4µM* | ? | -5.5% | -22.8% | ? | ? | 35.5µM*
CC(=O)Oc1ccc(N2C(=O)C3C4C=CC(CO)(O4)C3C2=O)cc1 (stereo unspecified) | 44.7µM* | 0.4% | 26.7µM* | ? | -20.2% | -48.2% | ?
CCC(=O)OCc1cc(=O)n2nc(C3CC3)sc2n1 | 9.8% | . | . | 2.6% | -23.2% | . | .
CC(OC(=O)c1ccc2c(=O)n3c(nc2c1)CCC3)C(=O)Nc1ccc(C(N)=O)cc1 (stereo unspecified) | -8.5% | -3.8% | 0.1% | 0.5% | -21.7% | . | .
C[C@H](CO)N1C[C@H](C)[C@H](CN(C)Cc2ccncc2)Oc2ccc(NC(=O)Nc3ccc(C(F)(F)F)cc3)cc2CC1=O | -1.2% | 1.2% | -2.0% | -8.9% | -37.3% | . | .
C[C@H]1COC(=O)[C@@H](Cc2ccc(F)cc2)C/C=C\C[C@@H](CC(=O)N[C@@H](CO)Cc2ccccc2)C(=O)N1 | -8.7% | -0.5% | 2.8% | -2.6% | -26.9% | . | .
SMILES | VDR inhibitor | PTAP TSG101 blk | PLK1 PBD block | KAT2A inh | USP1 inh | TbPYK inh | TbPYK orthogonal
CC(S(=O)(=O)c1ccccc1)S(=O)(=O)c1ccccc1 | . | . | -8.5% | . | -25.2% | . | .
Cc1cccc(C)c1OCc1nnc(NC(=O)CSc2ccc(Cl)cc2)s1 | 3.8% | 0.9% | -5.5% | 1.8% | -1.0% | . | .
Cc1ccc(-c2nc3ccccc3nc2-c2ccccc2)cc1 | 2.8% | 0.4% | -11.9% | -5.0% | -12.5% | . | .
CCOc1ccc(NC(=S)NC(=O)/C=C/c2ccco2)cc1 | -2.7% | -0.7% | -12.4% | ? | -26.3% | . | .
CN(C(=O)CSc1n[nH]c(=O)[nH]c1=O)c1ccccc1 | -10.8% | -5.5% | -5.1% | 0.2% | -7.0% | . | .
O=c1[nH]c(=O)n(C2CC(O)C(CO)O2)cc1Br (stereo unspecified) | 6.4% | -2.7% | -1.4% | . | -8.5% | 12.6µM* | 28.2µM*
Cc1cc(C)c(NC(=O)CSc2ncc3c(n2)-c2cc(Cl)ccc2N(C)S3(=O)=O)c(C)c1 | 9.0% | . | . | 1.4% | 6.0% | . | .
COc1cc(C2c3sc(=O)[nH]c3SC3C(=O)N(c4ccc(Br)cc4)C(=O)C32)ccc1O (stereo unspecified) | -6.7% | -5.7% | -19.9% | ? | -22.3% | . | .
Cc1nonc1C(=O)N/N=C/c1ccc(O)cc1O | 8.5% | -2.5% | -5.9% | 1.4% | -9.8% | 28.2µM* | -0.7%
O=C(NCCc1c[nH]c2ccccc12)OCCCCOC(=O)NCCc1c[nH]c2ccccc12 | 3.8% | -1.4% | -2.1% | -10.9% | ? | . | .
CCCNC(=O)N(C)C[C@@H]1Oc2ncc(-c3ccncc3)cc2C(=O)N([C@H](C)CO)C[C@@H]1C | . | . | -12.8% | . | -26.4% | 22.4µM* | 31.6µM*
Cc1ccc(/C=C/C(=O)Nc2cccnc2)o1 | -5.6% | 1.2% | ? | -18.1% | -1.9% | 28.2µM* | 39.8µM*
O=c1[nH]c2ccc(Cl)cc2c(-c2ccccc2)c1SC(=S)N1CCCCC1 | ? | -1.4% | 11.9µM* | -0.6% | -20.3% | 5.62µM* | 7.94µM*
COc1cc(/C=N/N=C2/NC(=O)C(CC(=O)O)S2)ccc1OCc1ccc(Cl)cc1 (stereo unspecified) | -26.0% | -2.4% | -22.6% | -3.8% | -20.0% | 15.8µM* | 35.5µM*
Cc1cc(C)c2c(c1)-c1c(ssc1=S)C(C)(C)N2C(=O)CSc1nncn1C | ? | -2.4% | -11.6% | -6.3% | -12.1% | 14.1µM* | 15.8µM*
Cc1snc(SCC(=O)c2ccc([N+](=O)[O-])cc2)c1C#N | ? | 2.1% | 9.47µM* | 6.31µM* | -18.9% | 17.8µM* | 20µM*
CN(C)c1ccc(C(c2ccc(N(C)C)cc2)C(O)c2ccccc2)cc1 (stereo unspecified) | 21.6% | -2.5% | 2.1% | . | -22.0% | 2.82µM* | ?
Nc1ccc(Sc2ccc([N+](=O)[O-])cc2)cc1 | 2.6% | -4.4% | -8.5% | -13.8% | -2.3% | . | .
